# Experimental data reported in PubChem BioAssay (EPA / NIEHS).
# Results filed as inconclusive are left out. The source made the active and inactive calls. Rule for the calls, unless noted: active = hit-call score of the fitted dose curve at least 0.9, where 1 is the maximum; inconclusive = response in the unintended direction; inactive = score below 0.9.
# Assays:
# [1] = TOX21_p53_BLA_p3_viability: Viability Assessment in the Tox21 HCT-116 p53 Agonism Beta-lactamase Assay, Phase 3 (AID 2283593);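 note: cells exposed to compound for 16 h before reading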
# Method in brief: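 HCT-116 cells (4000/well) rested 5 h at 37C, then got DMSO compounds by pin tool (217-fold dilution) for 16 h at 37C, 5% CO2. After the bla read, CellTiter-Glo was added and luminescence read at 30 min, room temperature.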
# [2] = molecular target: Cellular tumor antigen p53 (Homo sapiens) (UniProt P04637); test: TOX21_p53_BLA_p3_ratio: Tox21 HCT-116 p53 Agonism Beta-lactamase Assay, Ratio, Phase 3 (AID 2283596)
# Chain of Cellular tumor antigen p53 (Homo sapiens) (P04637 whole entry, looked up): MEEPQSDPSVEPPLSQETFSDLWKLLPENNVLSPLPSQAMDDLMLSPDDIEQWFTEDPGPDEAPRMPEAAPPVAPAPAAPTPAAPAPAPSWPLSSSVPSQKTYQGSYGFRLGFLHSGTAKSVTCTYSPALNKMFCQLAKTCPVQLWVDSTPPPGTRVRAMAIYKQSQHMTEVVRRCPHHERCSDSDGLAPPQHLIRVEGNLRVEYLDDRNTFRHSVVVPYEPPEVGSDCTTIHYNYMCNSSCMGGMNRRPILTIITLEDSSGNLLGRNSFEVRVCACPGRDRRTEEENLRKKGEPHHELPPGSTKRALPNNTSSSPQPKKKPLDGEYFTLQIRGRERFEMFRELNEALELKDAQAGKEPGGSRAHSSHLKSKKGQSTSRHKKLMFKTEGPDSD
# Method in brief: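 HCT116 p53-bla cells (4000/well) given compound in DMSO (217-fold dilution) after 5 h, incubated 16 h at 37C. CCF4-AM substrate 2 h at room temperature; 460/530 nm emission ratio, gain fitted against DMSO.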
# [3] = molecular target: Cellular tumor antigen p53 (Homo sapiens) (UniProt P04637); test: TOX21_p53_BLA_p5_ratio: Tox21 HCT-116 p53 Agonism Beta-lactamase Assay, Ratio, Phase 5 (AID 2283599)
# Method in brief: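 HCT-116 cells carrying a p53-inducible beta-lactamase reporter were seeded at 4000 cells/well and dosed after 5 h with compound in DMSO (217-fold dilution). After 16 h at 37C, CCF4-AM substrate was added for 2 h, and the 460/530 nm emission ratio was scored as gain-of-signal versus DMSO.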
# [4] = TOX21_p53_BLA_p5_viability: Viability Assessment in the Tox21 HCT-116 p53 Agonism Beta-lactamase Assay, Phase 5 (AID 2283600)
# Method in brief: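 Compounds, pinned from DMSO at 217-fold dilution, were left on the cells for 16 h. The viability endpoint was ATP content measured by CellTiter-Glo luminescence, where falling signal reflects cytotoxicity.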
# [5] = molecular target: Cellular tumor antigen p53 (Homo sapiens) (UniProt P04637); test: TOX21_p53_BLA_p4_ratio: Tox21 HCT-116 p53 Agonism Beta-lactamase Assay, Ratio, Phase 4 (AID 2283601)
# Method in brief: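 HCT116 cells carrying an inducible beta-lactamase reporter were plated at 4000 cells/well, rested 5 h, then exposed to compounds in DMSO (217-fold dilution) for 16 h at 37C. CCF4-AM substrate was loaded 2 h at room temperature; 460/530 nm emission ratio scored gain-of-signal versus DMSO.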
# [6] = TOX21_p53_BLA_p4_viability: Viability Assessment in the Tox21 HCT-116 p53 Agonism Beta-lactamase Assay, Phase 4 (AID 2283597);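 note: hits lower the luminescence signal meaning cytotoxicity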
# Method in brief: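 We seeded HCT116 p53 reporter cells at 4000/well and waited 5 h. We then added compounds in DMSO at a 217-fold dilution and incubated for 16 h. Viability was read as CellTiter-Glo luminescence after 30 min at RT.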
# PGR (gene 5241) [7] = molecular target: PGR (gene 5241) (UniProt P06401); test: TOX21_PR_BLA_Followup_Agonist_ratio: Tox21 HEK293 Progesterone Receptor (PR) Agonism Beta-lactamase Follow-Up Assay, Ratio (AID 2283933)
# Chain of PGR (gene 5241) (P06401 whole entry, looked up): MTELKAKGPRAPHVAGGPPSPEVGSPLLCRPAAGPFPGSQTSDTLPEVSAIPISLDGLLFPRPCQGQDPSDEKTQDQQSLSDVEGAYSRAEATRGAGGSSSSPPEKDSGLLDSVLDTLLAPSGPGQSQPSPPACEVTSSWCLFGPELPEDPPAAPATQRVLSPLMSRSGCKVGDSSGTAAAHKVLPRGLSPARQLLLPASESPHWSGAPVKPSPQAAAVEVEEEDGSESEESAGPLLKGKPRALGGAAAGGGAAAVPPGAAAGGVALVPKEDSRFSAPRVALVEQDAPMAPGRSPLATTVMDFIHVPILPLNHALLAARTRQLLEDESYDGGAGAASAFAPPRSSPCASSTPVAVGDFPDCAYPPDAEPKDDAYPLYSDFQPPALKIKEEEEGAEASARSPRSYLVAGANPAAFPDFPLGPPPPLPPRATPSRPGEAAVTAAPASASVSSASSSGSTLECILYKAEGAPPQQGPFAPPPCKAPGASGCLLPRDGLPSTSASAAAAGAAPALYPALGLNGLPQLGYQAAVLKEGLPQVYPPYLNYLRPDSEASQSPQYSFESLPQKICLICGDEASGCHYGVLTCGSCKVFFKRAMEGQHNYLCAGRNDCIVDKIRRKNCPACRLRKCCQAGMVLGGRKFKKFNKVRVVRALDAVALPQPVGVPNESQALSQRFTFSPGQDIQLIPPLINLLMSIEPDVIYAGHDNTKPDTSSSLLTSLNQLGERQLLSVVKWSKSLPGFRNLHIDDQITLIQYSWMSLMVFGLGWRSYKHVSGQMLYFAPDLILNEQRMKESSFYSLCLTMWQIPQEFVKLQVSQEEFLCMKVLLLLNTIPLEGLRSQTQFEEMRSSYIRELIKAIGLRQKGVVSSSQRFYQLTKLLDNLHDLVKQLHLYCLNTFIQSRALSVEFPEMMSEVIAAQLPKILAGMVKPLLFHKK
# Method in brief: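 HEK293T PR-UAS-bla, 2% CS-FBS; 6 hr preincubation, cpd/DMSO pinned, 16 hr 37C/5% CO2; LiveBLAzer B/G 2 hr RT; FRET ch2/ch1 ratio, agonist direction vs DMSO. Viability by CellTiter-Glo in same wells.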
# PGR (gene 5241) [8] = molecular target: PGR (gene 5241) (UniProt P06401); test: TOX21_PR_BLA_Followup_Antagonist_ratio: Tox21 HEK293 Progesterone Receptor (PR) Antagonism Beta-lactamase Follow-Up Assay, Ratio (AID 2283934)
# Method in brief: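 HEK293T PR-UAS-bla, 2% CS-FBS; 6 hr plating, then cpd + R5020 (1 nM final), 16 hr 37C/5% CO2. B/G FRET substrate 2 h RT. Ratio ch2/ch1 vs DMSO; CellTiter-Glo viability multiplexed, autofluorescence checked.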
# [9] = TOX21_PR_BLA_Followup_Agonist_viability: Viability Assessment in the Tox21 HEK293 Progesterone Receptor (PR) Agonism Beta-lactamase Follow-Up Assay (AID 2283935);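 note: signal loss means lower viability so actives are cytotoxic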
# Method in brief: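 HEK293T PR-UAS-bla, 3,000 cells/well, 2% CS-FBS; 6 hr pre-incubation; cpd in DMSO, 16 hr 37C; LiveBLAzer 2 hr RT, then CellTiter-Glo 30 min RT, luminescence. Decrease = lost viability.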
# PGR (gene 5241) [10] = molecular target: PGR (gene 5241) (UniProt P06401); test: TOX21_PR_LUC_Followup_Agonist: Tox21 HEK293 Progesterone Receptor (PR) Agonism Luciferase Follow-Up Assay (AID 2283937; active = hit-call score of the fitted dose curve at least 0.9, where 1 is the maximum; inactive = score below 0.9)
# Method in brief: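 Cells: HEK293-PR-A-luc, 3,000/well, 10% charcoal-stripped FBS assay medium. Compound added after 5 h; 16 h, 37C, 0% CO2. ONE-Glo luciferase, luminescence. Positive fit vs DMSO.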
# PGR (gene 5241) [11] = molecular target: PGR (gene 5241) (UniProt P06401); test: TOX21_PR_LUC_Followup_Antagonist: Tox21 HEK293 Progesterone Receptor (PR) Antagonism Luciferase Follow-Up Assay (AID 2283938);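 note: curve fitted upward as signal gain over DMSO baseline despite antagonist label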
# Method in brief: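 Luminescence from ONE-Glo reagent, measured after 30 min at room temperature, served as readout. Cells (HEK293 carrying PR-A-luc) had been treated 16 h at 37C with DMSO-dissolved compounds. Activity was fitted against DMSO controls.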
# [12] = TOX21_PR_LUC_Followup_Antagonist_viability: Viability Assessment in the Tox21 HEK293 Progesterone Receptor (PR) Antagonism Luciferase Follow-Up Assay (AID 2283940)
# Method in brief: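 Multiplexed viability counter-screen: after 5 days in charcoal-stripped-FBS medium, HEK293-PR-A-luc cells are plated, pinned with DMSO-dissolved compounds for 16 h at 37C, and ATP content is quantified luminescently via CellTiter-Glo.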
# [13] = TOX21_PR_LUC_Followup_Agonist_viability: Viability Assessment in the Tox21 HEK293 Progesterone Receptor (PR) Agonism Luciferase Follow-Up Assay (AID 2283941);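 note: loss of signal means cytotoxicity so actives lower viability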
# Method in brief: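 Cells were kept 5 days in charcoal-stripped serum medium before plating HEK293-PR-A-luc at 3,000 cells/well. After 5 h they received DMSO-dissolved compound and incubated 16 h at 37C. Viability was taken from CellTiter-Glo ATP luminescence.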
# [14] = TOX21_PR_BLA_Followup_Antagonist_viability: Viability Assessment in the Tox21 HEK293 Progesterone Receptor (PR) Antagonism Beta-lactamase Follow-Up Assay (AID 2283936);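 note: hits lower the luminescence signal meaning cytotoxicity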
# Method in brief: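 PR-UAS-bla HEK293T cells (3,000/well, 2% charcoal-stripped FBS) given compound plus R5020 agonist, 16 h at 37C. CellTiter-Glo added after bla read, 30 min at room temperature; luminescence loss indicates cytotoxicity.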
smiles,measurement,setting,value
C=C(C)CCl,outcome,[1],inactive
same,outcome,[2],inactive
same,outcome,[3],inactive
same,outcome,[4],inactive
CC(C)NC(C)C,outcome,[1],inactive
same,outcome,[2],inactive
same,outcome,[3],inactive
same,outcome,[5],inactive
CCCCCC[N+](=O)[O-],outcome,[1],inactive
same,outcome,[6],inactive
same,outcome,[4],inactive
Clc1ccc(C(Cl)(Cl)Cl)c(Cl)c1,outcome,[1],inactive
same,outcome,[5],inactive
CCOC(=O)c1cncn1C(C)c1ccccc1 (stereo not drawn),outcome,[2],inactive
c1cc2c(c(NC3=NCCN3)c1)CCCC2,outcome,[1],inactive
same,outcome,[3],inactive
same,outcome,[4],inactive
same,outcome,[5],inactive
CC(Cc1ccc2c(c1)OCO2)NO (stereo not drawn),outcome,[1],inactive
same,outcome,[3],inactive
same,outcome,[5],inactive
C=C1C[C@@H]2[C@H](CC[C@]3(C)C(=O)CC[C@@H]23)[C@@]2(C)C=CC(=O)C=C12,outcome,[1],inactive
same,outcome,[2],inactive
same,outcome,PGR (gene 5241) [7],inactive
same,AC50,PGR (gene 5241) [8],23 µM (active)
same,outcome,[9],inactive
same,outcome,PGR (gene 5241) [10],inactive
same,outcome,PGR (gene 5241) [11],inactive
same,outcome,[12],inactive
same,outcome,[13],inactive
CC(C)(C)C(=O)C(Cl)Cl,outcome,[1],inactive
same,outcome,[5],inactive
[Cl-].[Cl-].[Sn+2],outcome,[1],inactive
same,outcome,[6],inactive
same,outcome,[4],inactive
CC1CCCC1,outcome,[2],inactive
same,outcome,[3],inactive
same,outcome,[5],inactive
C[C@H](CN1CCOCC1)C(C(=O)N1CCCC1)(c1ccccc1)c1ccccc1,outcome,[6],inactive
CN[C@@H](C)[C@H](O)c1ccccc1,outcome,[2],inactive
same,outcome,[3],inactive
same,outcome,[4],inactive
same,outcome,[5],inactive
NCCc1ccc(O)cc1,outcome,[2],inactive
same,outcome,[3],inactive
CC(=O)O[C@H]1C[C@H](O[C@H]2[C@@H](O)C[C@H](O[C@H]3[C@@H](O)C[C@H](OC4CC[C@@]5(C)[C@H](CC[C@@H]6[C@@H]5CC[C@]5(C)[C@@H](C7=CC(=O)OC7)CC[C@]65O)C4)O[C@@H]3C)O[C@@H]2C)O[C@H](C)[C@H]1O[C@@H]1O[C@H](CO)[C@@H](O)[C@H](O)[C@H]1O (stereo partly drawn),AC50,[1],0.0855 µM (active)
same,AC50,[6],0.137 µM (active)
same,outcome,[3],inactive
same,AC50,[4],0.0749 µM (active)
CC(C)=CCN1CC[C@]2(C)c3cc(O)ccc3C[C@H]1[C@H]2C,outcome,[1],inactive
same,outcome,[6],inactive
same,outcome,[3],inactive
same,outcome,[4],inactive
CC(N)Cc1ccc(O)cc1 (stereo not drawn),outcome,[2],inactive
same,outcome,[3],inactive
same,outcome,[4],inactive
same,outcome,[5],inactive
CC(=O)CC(c1ccc(Cl)cc1)c1c(O)c2ccccc2oc1=O (stereo not drawn),outcome,[1],inactive
same,outcome,[6],inactive
CN1CCc2cc3c(cc2C1O)OCO3 (stereo not drawn),AC50,[2],61.2 µM (active)
same,AC50,[3],46.3 µM (active)
same,outcome,[4],inactive
same,AC50,[5],46.3 µM (active)
CCCCCCCCCBr,outcome,[2],inactive
same,outcome,[4],inactive
same,outcome,[5],inactive
Cc1ccccc1-n1c(CF)nc2ccc(N)cc2c1=O,outcome,[1],inactive
same,outcome,[4],inactive
C[C@H](N)[C@H](O)c1ccc(O)c(O)c1,outcome,[2],inactive
same,outcome,[3],inactive
same,outcome,[4],inactive
same,outcome,[5],inactive
CCC1(C)CC(=O)NC(=O)C1,outcome,[1],inactive
same,outcome,[5],inactive
COP(N)(=S)Oc1ccccc1C(=O)OC(C)C (stereo not drawn),outcome,[2],inactive
same,outcome,[6],inactive
same,outcome,[3],inactive
same,outcome,[4],inactive
same,outcome,[5],inactive
O=C([O-])c1ccccn1.O=C([O-])c1ccccn1.O=C([O-])c1ccccn1.[Cr+3],outcome,[1],inactive
same,outcome,[3],inactive
same,outcome,[4],inactive
same,outcome,[5],inactive
CC1CC(CC2CCC(N)C(C)C2)CCC1N (stereo not drawn),outcome,[1],inactive
same,outcome,[6],inactive
same,outcome,[4],inactive
CC(C)c1c(CN(C)C(C)Cc2ccccc2)n(C)n(-c2ccccc2)c1=O (stereo not drawn),outcome,[1],inactive
same,outcome,[5],inactive
CCC1COC(Cn2cncn2)(c2ccc(Cl)cc2Cl)O1 (stereo not drawn),outcome,[2],inactive
same,outcome,[3],inactive
same,AC50,PGR (gene 5241) [8],60.3 µM (active)
same,outcome,[9],inactive
same,outcome,[14],inactive
same,AC50,PGR (gene 5241) [11],36.3 µM (active)
same,outcome,[12],inactive
CCN(CC)C(=O)N[C@@H]1C=C2c3cccc4[nH]cc(c34)C[C@@H]2N(C)C1,outcome,[2],inactive
O=c1[nH]c2ccccc2n1CCCN1CCC(n2c(=O)[nH]c3cc(Cl)ccc32)CC1,outcome,[2],inactive
same,outcome,[4],inactive
CCCCCCCCCCOC(=O)c1ccccc1C(=O)OCCCCCCCCCC,outcome,[1],inactive
same,outcome,[3],inactive
O=C1C(=O)c2cccc3cccc1c23,outcome,[1],inactive
same,AC50,[6],33 µM (active)
same,outcome,[3],inactive
same,AC50,[5],9.63 µM (active)
O=C1CC(=O)NC(=O)N1,outcome,[1],inactive
same,outcome,[6],inactive
same,outcome,[3],inactive
same,outcome,[5],inactive
NC1=NC(=O)N2CC12 (stereo not drawn),outcome,[2],inactive
same,outcome,[6],inactive
same,outcome,[3],inactive
same,outcome,[5],inactive
C=CC[C@]1(O)CC[C@H]2[C@@H]3CCC4=CCCC[C@@H]4[C@H]3CC[C@@]21C,outcome,[1],inactive
same,outcome,[6],inactive
same,outcome,[4],inactive
O=NN(CCO)CCO,outcome,[2],inactive
same,outcome,[6],inactive
same,outcome,[5],inactive
